“And” between values parts separate entries of the source, which are not always exact repeats. Identical values can stand only once. The panel holds about 79,000 compounds, 15% with a hit somewhere; the sample as a whole holds those more often. The source made the active and inactive calls. No stated cut-off is given here; in the data, active means growth inhibition above about 70%; inactive means the rest.
Assays:
[1] = NCI Yeast Anticancer Drug Screen. Data for the rad52 strain (AID 147);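 further: 0% = growth of vehicle-treated control cultures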; details: S. cerevisiae rad52 mutant growth inhibition, hits give high values
Method in brief: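 DNA repair-defective yeast; compound exposure; growth scored against vehicle controls.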

[2] = NCI Yeast Anticancer Drug Screen. Data for the wt1 strain (AID 149);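 further: 0% = growth of vehicle-treated wt1 cultures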; details: S. cerevisiae wt1 strain (SPY 50644) growth inhibition, hits give high values
Method in brief: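 Using yeast strain wt1, compound-induced growth inhibition was determined against vehicle-treated cultures.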

[3] = NCI Yeast Anticancer Drug Screen. Data for the rad50EPP+ strain (AID 151);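 further: 0% = growth of vehicle-treated control cultures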; details: S. cerevisiae rad50 mutant strain, hits give high values
Method in brief: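 rad50EPP+ yeast treated with test compounds. Readout: growth vs vehicle control.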

[4] = NCI Yeast Anticancer Drug Screen. Data for the mgt1 strain (AID 153); details: S. cerevisiae mgt1 mutant growth inhibition, hits give high values
Method in brief: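 Growth inhibition relative to vehicle controls was scored for the mgt1 yeast strain after compound exposure.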

[5] = NCI Yeast Anticancer Drug Screen. Data for the rad50 strain (AID 155);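 further: 0% = growth of vehicle-only cultures of the same strain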; details: S. cerevisiae rad50 strain growth inhibition, hits give high values
Method in brief: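 Relative growth inhibition (compound vs vehicle) was measured in yeast with a defined repair-gene alteration.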

[6] = NCI Yeast Anticancer Drug Screen. Data for the mec2-1 strain (AID 157); details: S. cerevisiae mec2-1 strain, hits give high values
Method in brief: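 Growth inhibition is read against vehicle-treated controls after compound exposure of the mec2-1 yeast strain, which is defective in DNA damage repair or cell cycle control.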

[7] = NCI Yeast Anticancer Drug Screen. Data for the rad14 strain (AID 159);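 further: 0% = growth of vehicle-treated control cultures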; details: S. cerevisiae rad14 strain growth inhibition, hits give high values
Method in brief: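 Screen for anticancer potential: a yeast strain altered in DNA damage repair is grown with compound, and reduced growth is quantified against vehicle controls.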

[8] = NCI Yeast Anticancer Drug Screen. Data for the sgs1 mgt1 strain (AID 161);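 further: 0% = growth of cultures given vehicle only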; details: S. cerevisiae sgs1 mgt1 strain, hits give high values
Method in brief: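 This yeast growth screen uses a strain with defined DNA-repair lesions; compound-treated growth is compared with vehicle-treated growth.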

[9] = NCI Yeast Anticancer Drug Screen. Data for the CLN2oe strain (AID 163);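 further: 0% = growth of vehicle-only control cultures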; details: S. cerevisiae CLN2oe strain, hits give high values
Method in brief: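 Compound-treated yeast; growth vs vehicle ctrl = % inhibition. Genetically altered strain (cell-cycle control).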

[10] = NCI Yeast Anticancer Drug Screen. Data for the cln2 rad14 strain (AID 165);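 further: 0% = growth equal to vehicle treated cultures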; details: S. cerevisiae cln2 rad14 strain, hits give high values
Method in brief: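 Growth inhibition, relative to vehicle-treated controls, is the read-out. The test organism is a yeast strain with defined genetic alterations, cln2 rad14.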

[11] = NCI Yeast Anticancer Drug Screen. Data for the bub3 strain (AID 167); details: S. cerevisiae bub3 mutant strain, hits give high values
Method in brief: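 Screening used yeast with an engineered genetic alteration affecting cell cycle control. Compound-exposed cultures were compared with vehicle cultures, and reduced growth was taken as inhibition.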

[12] = NCI Yeast Anticancer Drug Screen. Data for the wt2 strain (AID 169);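 further: 0% = growth of vehicle-treated yeast cultures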; details: S. cerevisiae wt2 strain growth inhibition, hits give high values
Method in brief: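 Compound exposure of yeast; growth compared with vehicle controls; inhibition reported.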

[13] = NCI Yeast Anticancer Drug Screen. Data for the mlh1 strain (AID 171);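 further: 0% = growth of vehicle-treated control cultures of the same strain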; details: S. cerevisiae mlh1 strain growth inhibition, hits give high values
Method in brief: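 Compounds are applied to a genetically altered yeast strain, and its growth is compared with that of vehicle-treated cultures to give percent inhibition.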

[14] = NCI Yeast Anticancer Drug Screen. Data for the sgs1 strain (AID 173);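 further: 0% = growth of vehicle-only control cultures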; details: S. cerevisiae sgs1 mutant, hits give high values
Method in brief: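 Compounds applied to genetically altered yeast; growth compared with vehicle-treated cultures to give % inhibition.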

[15] = NCI Yeast Anticancer Drug Screen. Data for the mlh1 rad18 strain (AID 175); details: S. cerevisiae mlh1 rad18 strain growth inhibition, hits give high values
Method in brief: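 Cells of a genetically altered yeast strain, deficient in DNA damage repair, were treated with compound. Their growth was then compared with that of vehicle-treated cultures to give inhibition.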

[16] = NCI Yeast Anticancer Drug Screen. Data for the rad18 strain (AID 177); details: S. cerevisiae rad18 mutant growth inhibition, hits give high values
Method in brief: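 Compounds are applied to a repair-deficient yeast strain, and growth is compared with that of vehicle-treated cultures to give percent inhibition.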

[17] = at 5.0 µM (retest, dose inferred, filed as 0.5)
[18] = at 50.0 µM (retest, dose inferred, filed as 5.0)

Measured: growth inhibition

CCOC1Oc2ccccc2-c2nc(N)ncc21 (stereo not drawn)
inactive: [1]; at 1.2 µM 7% | [1]; at 3.7 µM 6% | [1]; at 11.0 µM 3% | [1]; at 33.0 µM 3% | [1]; at 100.0 µM -5% | [2]; at 1.2 µM -4% | [2]; at 3.7 µM -1% | [2]; at 11.0 µM 1% | [2]; at 33.0 µM -1% | [2]; at 100.0 µM -14% | [3]; at 1.2 µM 0% | [3]; at 3.7 µM -1% | [3]; at 11.0 µM -5% | [3]; at 33.0 µM -3% | [3]; at 100.0 µM -12% | [4]; at 1.2 µM -2% | [4]; at 3.7 µM 10% | [4]; at 11.0 µM 4% | [4]; at 33.0 µM 9% | [4]; at 100.0 µM 6% | [5]; at 1.2 µM -2% | [5]; at 3.7 µM -13% | [5]; [17] 17% | [5]; at 11.0 µM -5% | [5]; at 33.0 µM 0% | [5]; at 100.0 µM -33% | [6]; at 1.2 µM 13% | [6]; at 3.7 µM 6% | [6]; [17] 3% | [6]; at 11.0 µM -2% | [6]; at 33.0 µM -8% | [6]; [18] 39% | [6]; at 100.0 µM -15% | [7]; at 1.2 µM -3% | [7]; at 3.7 µM -5% | [7]; at 11.0 µM -4% | [7]; at 33.0 µM -1% | [7]; at 100.0 µM -4% | [8]; [17] 10% | [8]; at 50.0 µM -4.55% | [9]; at 1.2 µM 7% | [9]; at 3.7 µM 4% | [9]; at 11.0 µM -14% | [9]; at 33.0 µM -27% | [9]; at 100.0 µM 1% | [10]; [17] 22% | [10]; [18] 37% | [10]; at 50.0 µM -20.9% | [11]; at 1.2 µM 4% | [11]; at 3.7 µM -7% | [11]; [17] 2% | [11]; at 11.0 µM -12% | [11]; at 33.0 µM -5% | [11]; [18] 23% | [11]; at 50.0 µM -16.8% | [11]; at 100.0 µM -9% | [12]; at 1.2 µM -3% | [12]; at 3.7 µM -7% | [12]; at 11.0 µM -7% | [12]; at 33.0 µM -2% | [12]; at 100.0 µM -10% | [13]; at 1.2 µM 11% | [13]; at 3.7 µM 16% | [13]; at 11.0 µM 1% | [13]; at 33.0 µM 4% | [13]; at 100.0 µM -1% | [14]; at 1.2 µM 3% | [14]; at 3.7 µM 11% | [14]; at 11.0 µM 5% | [14]; at 33.0 µM -9% | [14]; at 100.0 µM -9% | [15]; [17] 12% | [15]; at 50.0 µM -21.9% | [16]; at 1.2 µM 4% | [16]; at 3.7 µM 7% | [16]; at 11.0 µM -1% | [16]; at 33.0 µM 3% | [16]; at 100.0 µM -2%
active: [5]; [18] 75% | [5]; at 50.0 µM 88.3% | [6]; at 50.0 µM 85.4% | [8]; [18] 85% | [15]; [18] 76%

COC1=C(N)C(=O)c2nc(-c3nc(C(=O)O)c(C)c(-c4ccc(OC)c(OC)c4O)c3N)ccc2C1=O
active: [1]; at 1.2 µM 97% | [1]; at 3.7 µM 97% | [1]; at 11.0 µM 98% | [1]; at 33.0 µM 98% | [1]; at 100.0 µM 97% | [2]; at 1.2 µM 98% | [2]; at 3.7 µM 99% | [2]; at 11.0 µM 99% | [2]; at 33.0 µM 99% | [2]; at 100.0 µM 98% | [3]; at 1.2 µM 91% | [3]; at 3.7 µM 93% | [3]; at 11.0 µM 94% | [3]; at 33.0 µM 96% | [3]; at 100.0 µM 96% | [4]; at 1.2 µM 97% | [4]; at 3.7 µM 98% | [4]; at 11.0 µM 98% | [4]; at 33.0 µM 98% | [4]; at 100.0 µM 98% | [5]; at 1.2 µM 96% | [5]; at 3.7 µM 97% | [5]; [17] 96% and 98% | [5]; at 11.0 µM 97% | [5]; at 33.0 µM 98% | [5]; [18] 97% and 98% | [5]; at 50.0 µM 93.5% and 92.5% | [5]; at 100.0 µM 97% | [6]; at 1.2 µM 96% | [6]; at 3.7 µM 98% | [6]; [17] 97% and 99% | [6]; at 11.0 µM 99% | [6]; at 33.0 µM 99% | [6]; [18] 98% and 99% | [6]; at 50.0 µM 94% | [6]; at 100.0 µM 98% | [7]; at 1.2 µM 98% | [7]; at 3.7 µM 98% | [7]; at 11.0 µM 98% | [7]; at 33.0 µM 98% | [7]; at 100.0 µM 98% | [8]; [18] 98% and 96% | [8]; at 50.0 µM 94.2% and 93.8% | [9]; at 1.2 µM 89% | [9]; at 3.7 µM 93% | [9]; at 11.0 µM 96% | [9]; at 33.0 µM 97% | [9]; at 100.0 µM 96% | [10]; [18] 98% and 92% | [10]; at 50.0 µM 93% and 92.2% | [11]; at 1.2 µM 95% | [11]; at 3.7 µM 97% | [11]; at 11.0 µM 98% | [11]; at 33.0 µM 97% | [11]; [18] 98% and 93% | [11]; at 50.0 µM 94% and 92.8% | [11]; at 100.0 µM 98%
inactive: [8]; [17] 16% and 59% | [10]; [17] 13% and 49% | [11]; [17] 14% and 30%

Reference: PubChem BioAssay (NCI)
